Where “and” joins values, the source holds several entries; their conditions need not be identical. Equal entries are not always repeated. About 83,000 compounds went through this panel and 20% of them were active in at least one assay; those are over-represented in the sample as a whole.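 The test compound was applied at a single concentration to cells in 96-well plates for 48 hours, and percent growth was recorded.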 A structure can be active in one record and inactive in another. Calls of active or inactive are those of the source. Rule for the calls: active = growth percent below 10; inactive = the rest.
Key:
Assay in all cases: NCI-60 one-dose screen, 48 h (100 = growth as untreated, 0 = no growth, -100 = all killed)
Settings in all cases: 10 µM unless noted
DU-145 prostate = system: DU-145 prostate
K-562 leukemia = system: K-562 leukemia
MALME-3M melanoma = system: MALME-3M melanoma
MDA-MB-231 breast = system: MDA-MB-231 breast
RXF 393 renal = system: RXF 393 renal
SF-268 CNS = system: SF-268 CNS
SF-295 CNS = system: SF-295 CNS
SF-539 CNS = system: SF-539 CNS
UACC-257 melanoma = system: UACC-257 melanoma
M14 melanoma = system: M14 melanoma
HCT-15 colon = system: HCT-15 colon
HT29 colon = system: HT29 colon
PC-3 prostate = system: PC-3 prostate
SK-MEL-5 melanoma = system: SK-MEL-5 melanoma
UACC-62 melanoma = system: UACC-62 melanoma
LOX IMVI melanoma = system: LOX IMVI melanoma
SK-MEL-28 melanoma = system: SK-MEL-28 melanoma
U251 CNS = system: U251 CNS
SNB-19 CNS = system: SNB-19 CNS
SNB-75 CNS = system: SNB-75 CNS

Compound	growth (DU-145 prostate)	growth (K-562 leukemia)	growth (MALME-3M melanoma)	growth (MDA-MB-231 breast)	growth (RXF 393 renal)	growth (SF-268 CNS)	growth (SF-295 CNS)	growth (SF-539 CNS)	growth (UACC-257 melanoma)	growth (M14 melanoma)	growth (HCT-15 colon)	growth (HT29 colon)	growth (PC-3 prostate)	growth (SK-MEL-5 melanoma)	growth (UACC-62 melanoma)	growth (LOX IMVI melanoma)	growth (SK-MEL-28 melanoma)	growth (U251 CNS)	growth (SNB-19 CNS)	growth (SNB-75 CNS)
CC1=C(/C=C/C(C)=C/C=C/C(C)=C/C=N/NC(=S)NC(=S)N/N=C/C=C(C)/C=C/C=C(C)/C=C/C2=C(C)CCCC2(C)C)C(C)(C)CCC1	45.4% (inactive) and 40.3% (inactive)	1.87% (active) and -33.1% (active)	-42.6% (active) and -41.6% (active)	21.6% (inactive) and -34.1% (active)	-98.2% (active)	30.9% (inactive) and -13% (active)	30.3% (inactive) and -7.18% (active)	-82.5% (active) and -94.5% (active)	12.7% (inactive) and -28.3% (active)	-94.8% (active) and -97.5% (active)	26.5% (inactive) and -6.65% (active)	-0.991% (active) and -29.3% (active)	-1.77% (active) and -12.4% (active)	-63% (active) and -96.5% (active)	-60% (active) and -75.5% (active)	-100% (active) and -93.6% (active)	-24.4% (active) and -57.5% (active)	–	–	–
Clc1nc(Oc2ccccc2)nc(-c2cn(-c3ccccc3)c3ccccc23)n1	76.7% (inactive)	36.9% (inactive)	85.7% (inactive)	40% (inactive)	42.9% (inactive)	28.3% (inactive)	86.2% (inactive)	91.1% (inactive)	93.6% (inactive)	71.1% (inactive)	38.5% (inactive)	40.6% (inactive)	41.3% (inactive)	102% (inactive)	80.7% (inactive)	10.7% (inactive)	-18.3% (active)	47.2% (inactive)	–	–
CCN(CC)CCNc1cc(-c2cccc(OC(F)(F)F)c2)nc2ccc(N3CCCC3)cc12	60.6% (inactive) and 19% (inactive) and 45.4% (inactive)	-23% (active) and -25.5% (active) and -21% (active)	-50.9% (active) and -42.3% (active) and -14.1% (active)	0.557% (active) and -6.72% (active) and -8.3% (active)	16.3% (inactive) and -15.5% (active) and 34.2% (inactive)	61.1% (inactive) and 18.8% (inactive) and 34.5% (inactive)	72% (inactive) and -26.3% (active) and 35.1% (inactive)	31.6% (inactive) and -38.2% (active) and 56.9% (inactive)	62.5% (inactive) and -10.1% (active) and -0.682% (active)	-85.8% (active) and -56.6% (active) and -63.5% (active)	24.3% (inactive) and 3.13% (active) and 13.6% (inactive)	–	-94.4% (active) and 7.18% (active) and 28.2% (inactive)	-2.81% (active) and -88% (active) and 7.43% (active)	-64.9% (active) and -73.2% (active) and -23.9% (active)	-40.9% (active) and -59.6% (active) and -51.7% (active)	-9.25% (active) and -32.5% (active) and 11% (inactive)	46.2% (inactive) and -36.6% (active) and 15.6% (inactive)	2.91% (active) and 15.2% (inactive) and 36.9% (inactive)	–
O=C(Nc1ccc([N+](=O)[O-])cc1Cl)c1cc(Cl)ccc1O	3.92% (active) and 17.7% (inactive)	3.36% (active) and 12.4% (inactive)	-8.09% (active) and -27.3% (active)	-43.3% (active) and -31.2% (active)	-27.4% (active) and -21.6% (active)	5.52% (active) and 16.4% (inactive)	-56.8% (active) and -57.8% (active)	-16.5% (active) and 4.67% (active)	-34.2% (active) and 3.09% (active)	-24.1% (active) and -34.4% (active)	-3.38% (active) and 0.947% (active)	-15.8% (active) and 3.08% (active)	2.75% (active) and 6.39% (active)	-89% (active)	-65.7% (active) and -45.3% (active)	-17.5% (active) and -58.5% (active)	5.94% (active) and -10% (active)	–	–	–
COc1ccc(/C(C#N)=C/c2ccccn2)cc1	107% (inactive) and 120% (inactive)	101% (inactive) and 85.6% (inactive)	129% (inactive) and 134% (inactive)	107% (inactive) and 127% (inactive)	99% (inactive) and 96.4% (inactive)	99.1% (inactive) and 122% (inactive)	102% (inactive) and 134% (inactive)	108% (inactive) and 106% (inactive)	110% (inactive) and 112% (inactive)	109% (inactive) and 111% (inactive)	96.2% (inactive) and 109% (inactive)	106% (inactive) and 103% (inactive)	104% (inactive) and 101% (inactive)	94.9% (inactive) and 99.9% (inactive)	93.8% (inactive) and 114% (inactive)	99.7% (inactive) and 115% (inactive)	107% (inactive) and 139% (inactive)	97.9% (inactive) and 101% (inactive)	–	–
CC[N+](CC)(CC(=O)Nc1c(C)cccc1C)Cc1ccccc1	101% (inactive)	94.7% (inactive)	96.3% (inactive) and 89.9% (inactive)	75.7% (inactive) and 97.2% (inactive)	92.8% (inactive) and 106% (inactive)	91.9% (inactive) and 104% (inactive)	104% (inactive) and 101% (inactive)	111% (inactive) and 102% (inactive)	92.2% (inactive)	95.3% (inactive) and 100% (inactive)	88.6% (inactive) and 104% (inactive)	–	84.3% (inactive) and 97.2% (inactive)	85.7% (inactive) and 98.7% (inactive)	81.6% (inactive) and 93.2% (inactive)	79% (inactive) and 98.3% (inactive)	99.7% (inactive) and 103% (inactive)	75.6% (inactive) and 97.9% (inactive)	95.4% (inactive) and 96.8% (inactive)	84.9% (inactive) and 101% (inactive)
CCOc1ccc2c(S(=O)(=O)O)cccc2c1[N+](=O)[O-]	104% (inactive) and 116% (inactive)	101% (inactive) and 88.4% (inactive)	106% (inactive) and 101% (inactive)	106% (inactive) and 110% (inactive)	114% (inactive) and 100% (inactive)	99.1% (inactive) and 96.2% (inactive)	104% (inactive) and 107% (inactive)	102% (inactive) and 107% (inactive)	114% (inactive) and 100% (inactive)	108% (inactive) and 99.6% (inactive)	103% (inactive) and 108% (inactive)	105% (inactive) and 117% (inactive)	93.4% (inactive) and 87.4% (inactive)	108% (inactive)	101% (inactive) and 110% (inactive)	105% (inactive) and 102% (inactive)	113% (inactive) and 118% (inactive)	–	–	–
N#CC(C#N)=C/C=C/c1cccc([N+](=O)[O-])c1	-26.8% (active) and -24.1% (active)	7.22% (active) and 3.61% (active)	7.87% (active)	9.84% (active) and 8.38% (active)	-68.9% (active) and -73.5% (active)	6.01% (active) and -8.99% (active)	37.1% (inactive) and -41.1% (active)	8.63% (active) and 4.54% (active)	-32% (active) and -64.4% (active)	-37.1% (active) and -74.9% (active)	-6.94% (active) and -31.6% (active)	–	14.5% (inactive) and 0.0705% (active)	8.16% (active) and -10.6% (active)	-51.7% (active) and -61.6% (active)	-29.1% (active) and -78.9% (active)	5.56% (active) and -41.8% (active)	10% (inactive) and -22.7% (active)	51.3% (inactive) and 41.4% (inactive)	68.2% (inactive) and 11.3% (inactive)
Cn1c(SSc2ccc(-c3cccnc3)n2C)ccc1-c1cccnc1	115% (inactive) and 107% (inactive)	75.9% (inactive) and 7.91% (active)	102% (inactive) and 105% (inactive)	91.4% (inactive) and 110% (inactive)	105% (inactive) and 110% (inactive)	82.1% (inactive) and 93.5% (inactive)	77.9% (inactive) and 93.7% (inactive)	116% (inactive) and 122% (inactive)	86.1% (inactive) and 93.8% (inactive)	–	111% (inactive) and 104% (inactive)	110% (inactive) and 115% (inactive)	65% (inactive) and 68.2% (inactive)	95.6% (inactive) and 91.6% (inactive)	82.5% (inactive) and 109% (inactive)	59% (inactive) and 98.2% (inactive)	98.9% (inactive) and 104% (inactive)	72.6% (inactive) and 106% (inactive)	110% (inactive) and 109% (inactive)	89.4% (inactive) and 97.7% (inactive)
